Data reported in PubChem BioAssay (EPA / NIEHS).
Inconclusive results are not listed. Activity calls are given as the source filed them. The calls were made as follows, unless noted: active = hit-call score of the fitted dose curve at least 0.9, where 1 is the maximum; inactive = score below 0.9.

Legend:
[1] = read-out: Monocyte Chemoattractant Protein-1 (MCP1), CCL2 (gene 6347); experiment: BSK_SAg_MCP1: BioMAP Diversity Plus: SAg Assay for Monocyte Chemoattractant Protein-1 (MCP1) Biomarker Activity (AID 2283090); conditions: primary human HUVEC with PBMC; actives raise or lower the signal
How it was run: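 Values derive from bidirectional fitting of ELISA-measured MCP1 against DMSO controls. Readings were taken 24 h after dosing human vascular endothelial cells co-cultured with peripheral blood mononuclear cells under superantigen stimulation.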

[2] = read-out: E-selectin (Homo sapiens) (UniProt P16581); experiment: BSK_SAg_Eselectin: BioMAP Diversity Plus: SAg Assay for Eselectin Biomarker Activity (AID 2283091); conditions: primary human HUVEC with PBMC; actives raise or lower the signal
How it was run: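 Endpoint values derive from bidirectional fitting relative to DMSO, using ELISA-measured E-selectin in a human vascular co-culture (umbilical vein endothelium plus PBMC) sampled 24 h after dosing.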

[3] = read-out: Monokine induced gamma interferon (MIG), CXCL9 (gene 4283); experiment: BSK_SAg_MIG: BioMAP Diversity Plus: SAg Assay for Monokine induced gamma interferon (MIG) Biomarker Activity (AID 2283092); conditions: primary human HUVEC with PBMC; actives raise or lower the signal
How it was run: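 Endothelial cells and PBMC were co-cultured, exposed to test chemicals, and sampled 24 h later. MIG was measured by ELISA, and responses were fitted in both directions relative to DMSO.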

[4] = BSK_SAg_PBMCCytotoxicity: PBMC Cytotoxicity Assessment in the BioMAP Diversity Plus: SAg Assay (AID 2283093); conditions: primary human HUVEC with PBMC;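 also: PBMC viability measured as Alamar Blue reduction fluorescence at 546/580 nm; fitted both ways against DMSO so a hit may be loss or gain of signal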;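 as to AC50: PBMC superantigen activated with SEB plus TSST-1 one hour after compound addition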
How it was run: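 Alamar Blue reduction (6 h, ex/em 546/580 nm) read after 90 h culture of PBMC pre-dosed 1 h then stimulated with SEB plus TSST-1, 20 ng/mL each. Gain or loss of signal fitted relative to DMSO.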

[5] = read-out: Interleukin-8 (IL8), CXCL8 (gene 3576); experiment: BSK_SAg_IL8: BioMAP Diversity Plus: SAg Assay for Interleukin-8 (IL8) Biomarker Activity (AID 2283094); conditions: primary human HUVEC with PBMC; actives raise or lower the signal
How it was run: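 HUVEC/PBMC co-culture, 24 h post-dose; IL-8 by ELISA. Gain or loss of signal fitted bidirectionally vs DMSO baseline.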

[6] = BSK_SAg_Proliferation: Cell Proliferation Assessment in the BioMAP Diversity Plus: SAg Assay (AID 2283095); conditions: primary human HUVEC with PBMC;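 also: relative cell number as total protein by SRB absorbance in sub-confluent culture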
How it was run: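 HUVEC/PBMC co-culture, 96-well. TCA-fixed (10%), 0.1% SRB stain, A560 at 96 h. Protein content used as viability readout; bidirectional fitting vs DMSO control.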

[7] = BSK_SAg_SRB: Viability Assessment in the BioMAP Diversity Plus: SAg Assay (AID 2283096); conditions: primary human HUVEC with PBMC;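 also: cells read one day after compound addition; hits may be either gain or loss of signal compared with DMSO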
How it was run: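 SRB absorbance at 560 nm served as the viability read-out. Cells (HUVEC plus peripheral blood mononuclear cells) were TCA-fixed and stained 24 h post-dosing; activity fitted in both directions against DMSO controls.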

[8] = biological target: human CYP19A1, CYP19A1 (gene 1588) (UniProt P11511); experiment: NVS_ADME_hCYP19A1: NovaScreen (NVS) CYP450-related Enzyme Activity (ADME) Assay for human CYP19A1 (AID 2283098; active = hit-call score of the fitted dose curve at least 0.9, where 1 is the maximum;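 as to AC50: potency for inhibitors seen as loss of fluorescent enzyme signal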)
Sequence of human CYP19A1, CYP19A1 (gene 1588) (P11511 whole entry, looked up): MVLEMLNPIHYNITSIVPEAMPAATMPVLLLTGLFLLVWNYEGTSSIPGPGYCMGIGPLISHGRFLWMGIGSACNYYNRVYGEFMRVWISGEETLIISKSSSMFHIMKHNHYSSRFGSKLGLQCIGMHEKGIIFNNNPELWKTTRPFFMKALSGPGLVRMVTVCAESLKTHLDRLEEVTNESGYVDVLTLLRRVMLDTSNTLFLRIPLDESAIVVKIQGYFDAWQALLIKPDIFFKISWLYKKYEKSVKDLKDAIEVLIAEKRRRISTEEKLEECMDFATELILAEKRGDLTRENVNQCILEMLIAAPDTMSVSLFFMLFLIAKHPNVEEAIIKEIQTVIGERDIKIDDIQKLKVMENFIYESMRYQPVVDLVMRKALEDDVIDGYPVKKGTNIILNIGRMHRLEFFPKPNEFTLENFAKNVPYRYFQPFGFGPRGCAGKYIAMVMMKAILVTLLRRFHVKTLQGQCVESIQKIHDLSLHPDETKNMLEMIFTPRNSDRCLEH
How it was run: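 Primary testing was in duplicate at a single 10 uM concentration, with actives followed up in concentration-response series. Fluorescence read-out of recombinant enzyme activity at 0.5 h, cell-free. Acetonitrile was the negative-control baseline.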

[9] = biological target: human CYP2A6, CYP2A6 (gene 1548) (UniProt P11509); experiment: NVS_ADME_hCYP2A6: NovaScreen (NVS) CYP450-related Enzyme Activity (ADME) Assay for human CYP2A6 (AID 2283099; active = hit-call score of the fitted dose curve at least 0.9, where 1 is the maximum)
Sequence of human CYP2A6, CYP2A6 (gene 1548) (P11509 whole entry, looked up): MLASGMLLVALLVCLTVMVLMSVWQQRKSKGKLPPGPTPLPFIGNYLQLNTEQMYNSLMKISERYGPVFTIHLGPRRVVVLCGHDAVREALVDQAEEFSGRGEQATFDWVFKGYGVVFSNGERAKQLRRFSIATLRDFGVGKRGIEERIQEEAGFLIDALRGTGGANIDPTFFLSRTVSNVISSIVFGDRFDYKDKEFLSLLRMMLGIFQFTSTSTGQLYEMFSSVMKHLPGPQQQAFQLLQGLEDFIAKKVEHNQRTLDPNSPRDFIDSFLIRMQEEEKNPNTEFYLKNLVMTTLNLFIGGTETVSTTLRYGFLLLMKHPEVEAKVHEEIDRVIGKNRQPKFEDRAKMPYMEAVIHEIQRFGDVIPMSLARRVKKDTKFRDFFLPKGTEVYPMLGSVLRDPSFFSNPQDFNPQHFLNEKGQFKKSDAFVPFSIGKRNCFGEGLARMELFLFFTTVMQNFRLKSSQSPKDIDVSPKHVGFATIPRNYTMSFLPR
How it was run: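 Loss of fluorescence signal relative to acetonitrile vehicle reported CYP2A6 inhibition in a cell-free system using insect-cell-derived enzyme. Readings were taken at 0.5 h; top concentration in follow-up dose series was 20 uM.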

[10] = biological target: human CYP2B6, CYP2B6 (gene 1555) (UniProt P20813); experiment: NVS_ADME_hCYP2B6: NovaScreen (NVS) CYP450-related Enzyme Activity (ADME) Assay for human CYP2B6 (AID 2283101; active = hit-call score of the fitted dose curve at least 0.9, where 1 is the maximum)
Sequence of human CYP2B6, CYP2B6 (gene 1555) (P20813 whole entry, looked up): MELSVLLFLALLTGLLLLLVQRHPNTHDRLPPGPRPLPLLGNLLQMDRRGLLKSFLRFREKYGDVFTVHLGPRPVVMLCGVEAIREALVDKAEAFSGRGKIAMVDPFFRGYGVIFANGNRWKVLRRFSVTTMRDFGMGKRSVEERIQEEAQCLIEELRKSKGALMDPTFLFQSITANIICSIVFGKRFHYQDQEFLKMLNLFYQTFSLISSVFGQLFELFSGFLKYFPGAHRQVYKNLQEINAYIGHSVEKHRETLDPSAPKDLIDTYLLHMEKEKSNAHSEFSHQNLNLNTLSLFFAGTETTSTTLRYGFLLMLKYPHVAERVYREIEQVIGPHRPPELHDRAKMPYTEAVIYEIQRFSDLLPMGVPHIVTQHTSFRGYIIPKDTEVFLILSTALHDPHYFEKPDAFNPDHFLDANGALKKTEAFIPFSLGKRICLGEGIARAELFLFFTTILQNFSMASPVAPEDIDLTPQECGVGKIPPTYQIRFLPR
How it was run: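 Cell-free recombinant enzyme assay with a fluorogenic substrate; fluorescence intensity read 1 hour after dosing. Loss of signal relative to acetonitrile negative control indicates inhibition. Primary screen run in duplicate at 10 uM, actives then tested in concentration series.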

Measured: AC50

Sequence of E-selectin (Homo sapiens) (P16581 whole entry, looked up): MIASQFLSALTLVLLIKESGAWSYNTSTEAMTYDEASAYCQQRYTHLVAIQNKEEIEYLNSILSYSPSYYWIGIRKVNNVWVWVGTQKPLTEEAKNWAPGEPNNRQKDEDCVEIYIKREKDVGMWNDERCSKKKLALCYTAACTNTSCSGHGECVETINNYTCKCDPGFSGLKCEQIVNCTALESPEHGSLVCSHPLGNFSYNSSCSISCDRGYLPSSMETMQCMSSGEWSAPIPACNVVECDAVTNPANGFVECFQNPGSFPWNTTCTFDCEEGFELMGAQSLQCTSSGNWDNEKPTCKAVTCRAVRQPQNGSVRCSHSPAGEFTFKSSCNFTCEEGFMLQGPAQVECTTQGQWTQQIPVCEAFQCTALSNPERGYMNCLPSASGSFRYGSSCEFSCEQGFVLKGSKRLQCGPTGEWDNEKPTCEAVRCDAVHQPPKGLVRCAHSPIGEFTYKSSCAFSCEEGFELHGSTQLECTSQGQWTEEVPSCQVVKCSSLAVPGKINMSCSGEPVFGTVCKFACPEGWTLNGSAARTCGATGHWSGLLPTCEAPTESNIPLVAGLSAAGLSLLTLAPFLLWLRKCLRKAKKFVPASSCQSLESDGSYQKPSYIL

C=CC(=O)OCCCCCCCC(C)C
inactive: [1] | [2] | [3] | [5] | [7]
active: [4] 20 µM | [6] 23.3 µM

CC(c1cc(C(C)(C)C)cc(C(C)(C)C)c1O)c1cc(C(C)(C)C)cc(C(C)(C)C)c1O
active: [6] 5.29 µM
not listed: [8] | [9] | [10]
inactive: all other assays above

CCCCCCCCC(CO)CCCCCC (stereo not given)
not listed: [8] | [9] | [10]
inactive: all other assays above

Oc1ccccc1Cc1ccccc1O
not listed: [8] | [9] | [10]
inactive: all other assays above

CC(C)[N+](C)(CCOC(=O)C1c2ccccc2Oc2ccccc21)C(C)C
not listed: [8] | [9] | [10]
inactive: all other assays above

CCCC(CC)c1ccccc1 (stereo not given)
active: [8] 10.4 µM

CCCCCC1=CCCC1=O
not listed: [8] | [9] | [10]
inactive: all other assays above

CC(C)C(=O)OCCc1ccccc1
not listed: [8] | [9] | [10]
inactive: all other assays above

Fc1ccc(Br)cc1
not listed: [8] | [9] | [10]
inactive: all other assays above

CCCCCCCO
not listed: [8] | [9] | [10]
inactive: all other assays above

CCNc1nc(NC(C)(C)C)nc(OC)n1
active: [2] 8.44 µM
not listed: [8] | [9] | [10]
inactive: all other assays above

C=CCCCCCCCCC=O
not listed: [8] | [9] | [10]
inactive: all other assays above

CCCCCCC=O
not listed: [8] | [9] | [10]
inactive: all other assays above

Cc1ccc(C)c(OCCCC(C)(C)C(=O)O)c1
active: [8] 15.6 µM

Oc1ccc(/C=C/c2cc(O)cc(O)c2)cc1
active: [6] 20 µM
not listed: [8] | [9] | [10]
inactive: all other assays above

CC/C=C\C/C=C\C/C=C\CCCCCCCC(=O)OC
active: [1] 33.8 µM | [2] 13 µM | [3] 37.2 µM | [4] 20 µM | [5] 20 µM | [6] 6.5 µM | [7] 29 µM

CCOC(=O)C1=NN(c2ccc(Cl)cc2Cl)C(C)(C(=O)OCC)C1 (stereo not given)
not listed: [8] | [9] | [10]
inactive: all other assays above

C=CC(=O)OCC(C)OCC(C)OCC(C)OC(=O)C=C (stereo not given)
active: [1] 10.5 µM | [2] 5.5 µM | [3] 20 µM | [4] 5.29 µM | [5] 3.14 µM | [6] 2.88 µM | [7] 21.6 µM

O=C(O)c1ccc2c(c1)C(=O)OC2=O
inactive: [8]

Clc1cc(Cl)c(Cl)c(Cl)c1Cl
not listed: [8] | [9] | [10]
inactive: all other assays above

COc1ccc(C(=O)c2ccccc2)c(O)c1
not listed: [8] | [9] | [10]
inactive: all other assays above

Nc1ccc(C(=O)O)cc1
not listed: [8] | [9] | [10]
inactive: all other assays above

Cc1ccc([N+](=O)[O-])cc1N
active: [2] 5.91 µM | [9] 10 µM | [10] 2.51 µM
not listed: [8]
inactive: all other assays above

CC=C(C)C(C)=O
not listed: [8] | [9] | [10]
inactive: all other assays above

O=C1CCCCCCCCCCC1
not listed: [8] | [9] | [10]
inactive: all other assays above

COC(OC)(C(=O)c1ccccc1)c1ccccc1
not listed: [8] | [9] | [10]
inactive: all other assays above

Oc1c(Cl)cc(Cl)c(Cl)c1Cl
active: [1] 31.2 µM | [2] 20 µM | [3] 32.2 µM | [4] 0.0683 µM | [5] 29.9 µM | [6] 20 µM | [7] 20 µM

C=CC(=O)NCOCCCC
not listed: [8] | [9] | [10]
inactive: all other assays above

CC1(C)CC(O)CC(C)(C)N1[O]
not listed: [8] | [9] | [10]
inactive: all other assays above

CC(Cl)COP(=O)(OCC(C)Cl)OCC(C)Cl (stereo not given)
not listed: [8] | [9] | [10]
inactive: all other assays above

O=C(OCc1ccccc1)c1ccc(O)cc1
active: [8] 4.08 µM

Nc1cccc(N)n1
not listed: [8] | [9] | [10]
inactive: all other assays above

CC(CCC(=O)O)(c1ccc(O)cc1)c1ccc(O)cc1
not listed: [8] | [9] | [10]
inactive: all other assays above

CCCCC(CC)COS(=O)(=O)O (stereo not given)
inactive: [8]
